Source: PubChem BioAssay (NCATS)
Results filed as inconclusive are left out. Entries that show only a call come without a potency. Active and inactive are the calls of the source. The call rests on the fitted dose curve; in most records, active means well fitted cell-killing curve with a large enough effect; inconclusive means small, poorly fitted or top-dose-only effect, or effect the other way; inactive means no such curve, though single readings can be large or run the other way.

What was measured:
[1] = Viability qHTS for spleen associated tyrosine kinase inhibitor (SYKi) naive MV4-11 cells (AID 1963823); details: MV4-11 AML viability, CellTiter-Glo luminescence, 72 h; series mostly up to 45 µM; further: nearly all actives have a fitted effect of over 40% in size
Outline: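 Compounds were dispensed acoustically onto plates, MV4-11 cells (SYKi-naive) added at 500 per well, and plates incubated 72 hr at 37 C. CellTiter-Glo was added and luminescence measured after 10 min.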

[2] = Viability qHTS for spleen associated tyrosine kinase inhibitor (SYKi) drug resistant MV4-11 cells (AID 1963824); details: SYKi-resistant MV4-11 viability, CellTiter-Glo, 72 h; series mostly up to 45 µM; further: nearly all actives have a fitted effect of over 35% in size
Outline: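 CellTiter-Glo luminescence, read 10 min after reagent addition, reports viability after a 72 hr compound exposure. Cells are an MV4-11 line made resistant to SYK inhibition, seeded at 500 per well onto compound-containing plates.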
Potency means the concentration at half of the fitted maximal effect.

SMILES	Potency [1]	Potency [2]
CC12CC34CC(O)C5C(CO)(CO)CC(=O)CC5(C)C3CC1C2C4 (centres undefined)	inactive	inactive
CC(C)C(C)C(O)C1CC23CC(=O)C4(O)C(=C2CCC3C1C)C=CC1(O)CC(O)CCC14C (centres undefined)	inactive	7.09 µM (active)
CN1CCN(Cc2ccc(NC(=O)Cc3ccc(Oc4cc(NC(=O)C5CC5)ncn4)cc3)cc2C(F)(F)F)CC1	inactive	inactive
CC/C=C\CC1C(=O)C=CC1(CCCCC1CCC(=O)O1)OC(C)=O (centres undefined)	12.8 µM (active)	7.18 µM (active)
C[C@H]1O[C@@H](O[C@H]2CC[C@@]3(C)C(CC[C@]4(C)C3CC=C3C5CC(C)(C)CC[C@]5(C(=O)O)CC[C@]34C(=O)O)C2(C)C)[C@H](O)[C@@H](O)[C@@H]1O (some centres undefined)	inactive	inactive
CC(=O)O[C@H]1[C@H](C)[C@@H](O)[C@H]2[C@@H]1C=C(C(=O)O)[C@H]1C[C@@H]3[C@H]([C@H]21)[C@H]1C(=O)O[C@@H]2CC[C@@]3(C)O[C@]1(O)[C@@H]2C	inactive	inactive
CCOC(=O)c1cnc2ccc(-c3cncc(NS(=O)(=O)c4ccccc4)c3)cn12	0.326 µM (active)	0.231 µM (active)
C=C1CC2C3(C)C=CC(=O)OC(C)(C)C3CC(OC(C)=O)C2(C)C2C(=O)OC(C)C(=O)C12C (centres undefined)	inactive	inactive
CC(=O)NC1CC(=O)C23C(=O)NC(Cc4c[nH]c5ccccc45)C2C(C)=C(C)C(O)C3/C=C/CC(C)/C=C(/C)C(O)C1O (centres undefined)	inactive	inactive
COC(=O)C1=CO[C@@H](O[C@@H]2O[C@H](CO)[C@@H](O)[C@H](O)[C@H]2O)[C@H]2[C@@H]1C=C[C@@]21C=C([C@H](C)O)C(=O)O1	inactive	inactive
CN[C@@H]1[C@@H](O)[C@@H](O[C@@H]2[C@@H](O)[C@H](O[C@H]3O[C@H](CN)[C@@H](O)[C@H](O)[C@H]3O)[C@@H](N)C[C@H]2NC(=O)[C@@H](O)CN)OC[C@]1(C)O	inactive	inactive
COc1ccc(C(=O)N(CCC(C)C)Cc2nc(C)c(C)n2Cc2ccccc2C)c(OC)c1	20.6 µM (active)	20.6 µM (active)
CCCCN1CCCC[C@H]1C(=O)Nc1c(C)cccc1C	inactive	inactive
C[C@]1(OC(=O)/C=C/c2ccccc2)C[C@@H](O)[C@]2(O)C=CO[C@@H](O[C@@H]3O[C@H](CO)[C@@H](O)[C@H](O)[C@H]3O)[C@@H]21	inactive	inactive
CCOc1c2c(c(OCC)c3ccccc13)C(=O)N(c1ccc(CC(=O)NS(=O)(=O)c3ccccc3)cc1)C2	inactive	inactive
OCC1=C[C@@H](O)[C@@H]2C=CO[C@@H](O[C@@H]3O[C@H](CO)[C@@H](O)[C@H](O)[C@H]3O)[C@H]12	inactive	inactive
COC(=O)C1=COC(O[C@@H]2O[C@H](CO)[C@@H](O)[C@H](O)[C@H]2O)C2C(C)C(=O)CC12 (some centres undefined)	inactive	inactive
O=C(NCc1ccc(OC(F)(F)F)cc1)C1c2ccccc2C(=O)N1C1CCOCC1 (centres undefined)	inactive	inactive
C=C(C(=O)O[C@H]1C/C(C)=C/CC/C(CO)=C/[C@H]2OC(=O)C(=C)[C@H]12)C(O)CO (some centres undefined)	2.02 µM (active)	0.904 µM (active)
CC1(CO)CC2C(O)C3=C(CC(C)(O)C2C1)C(=O)OC3 (centres undefined)	inactive	inactive
CC(=O)O[C@@H]1CC[C@@]2(C)[C@H](CC[C@@H]3[C@@H]2C[C@H](OC(C)=O)[C@]2(C)[C@@H](C(C)=O)CC[C@@H]32)C1	8.2 µM (active)	8.2 µM (active)
O=C(/C=C/c1ccc(O)cc1)OC1[C@H](O)CC(O)(C(=O)O)C[C@H]1O (some centres undefined)	inactive	inactive
CCC[C@@]1(CCc2ccccc2)CC(O)=C([C@H](CC)c2cccc(NS(=O)(=O)c3ccc(C(F)(F)F)cn3)c2)C(=O)O1	20.6 µM (active)	23.1 µM (active)
C=C(C)C(=O)OC1[C@@H]2C(=C)C(=O)O[C@@H]2C[C@@H](C)[C@@H]2C=CC(=O)[C@@]12C (some centres undefined)	2.27 µM (active)	2.86 µM (active)
CC1(C)CC[C@]2(C(=O)O)CC[C@]3(C)C(=CCC4[C@@]5(C)C[C@@H](O)[C@H](O)[C@@](C)(CO)C5CC[C@]43C)C2C1 (some centres undefined)	inactive	7.96 µM (active)
Fc1ccc(N2CCCCC2)c(NC(=S)c2ccncc2)c1	11.6 µM (active)	9.2 µM (active)
CCOc1ccc(-n2c([C@@H](C)N(Cc3cccnc3)C(=O)Cc3ccc(OC(F)(F)F)cc3)nc3ncccc3c2=O)cc1	18.4 µM (active)	16.4 µM (active)
